Test results as given in PubChem BioAssay (NCI).
The panel holds about 83,000 compounds, 20% with a hit somewhere; the sample as a whole holds those more often.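 Assay: single dose, 48 h. Readout: percent growth (0 = no net growth; negative = cell death). Active: <10.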 A number with no mark means an inactive call. Calls of active or inactive are those of the source.

What follows are compounds tested on OVCAR-5 ovarian (assay: NCI-60 one-dose screen, 48 h (100 = growth as untreated, 0 = no growth, -100 = all killed)). Conditions: 10 µM.
Experimental: Growth inhibition of the OVCAR-5 human tumor cell line is measured as a screen for anti-cancer activity. Cells are grown in 96 well plates and exposed to the test compound for 48 hours. Compounds are tested at a single concentration, which is 10^-5 M for most compounds. The reported endpoint is percent growth (GI% or GIPRCNT), where numbers from 0 - 100% represent growth inhibition, and numbers from -100% - 0 represent cell death. For example, a value of 40 represents 60% growth inhibition. A value of 0 means no net growth occurred over the course of the experiment. A value of -40 indicates 40% of cells at the beginning of the experiment died by the end of the experiment. A value of -100 means all cells are dead at the end of the experiment.
NCI-60 Human Tumor Cell Lines Screen was performed using the standard one-dose NCI protocol, which is described in more detail at https://dtp.cancer.gov/discovery_development/nci-60/default.htm.
Compounds with GIPRCNT values below 10 were considered active. Activity score was based on GIPRCNT using the following formula: […]
Score is 0 for GIPRCNT values of 100 or above, 50 for GIPRCNT values of 0, and 100 for GIPRCNT values of -100.

Structure (SMILES)	growth
O=C1CC(c2cccc(-c3cccnc3)c2)=Nc2ccc(Br)cc2N1	91.5%
Cc1cc(Nc2cccc(F)c2)nc(NCc2ccccc2)n1	60.9%
CNC(=O)c1cc(Oc2ccc(NC(=O)Nc3ccc(Cl)c(OC(C)C)c3)c(F)c2)ccn1	85.3%
COc1ccc(-c2cn[nH]c2-c2cc(OC)c(OC)c(OC)c2)cc1	31.1%
Oc1ccccc1-c1nnc(Cn2c(Cc3cccc4ccccc34)nc3ccccc32)o1	96.8%
c1ccc(CNc2nc(Nc3ccc(-c4nc5ccccc5[nH]4)cc3)c3cn[nH]c3n2)cc1	41.1%
CCOC(=O)c1sc(Nc2ncccn2)nc1-c1ccccn1	93.1%
COC(=O)c1ccc(Cn2ccc(=O)[nH]c2=O)cc1	104%
COc1cc(-c2nc3ccc(C)cc3[nH]2)ccc1OCc1nnc(-c2ccc(CC(C)C)cc2)o1	102%
O=C1/C(=C/c2ccc(O)cc2O)N=C2SCCCN12	92.9%
CCCCCCCCCCSC(=N)N (tested in a mixture with another compound)	101%
C[n+]1c(/C=C/c2c[nH]c3ccccc23)ccc2ccccc21	75.6%
Cc1ccc(C(=O)O)c(N)c1C	106%
CCOC(=O)C(=O)Cc1cccnn1	103%
COc1ccc(-c2nsc3c2NC(=O)CC3c2ccc(Cl)cc2)cc1 (stereo not given)	100%
CCCCCCCC/C=C/CCCCCCCCC1=NCCN1CCO	95.2%
C[C@@H]1C(=O)N(C[C@H](Cc2ccccc2)NC(=O)OCc2ccccc2)[C@]1(Cc1ccccc1)C(=O)OCc1ccccc1	65.8%
O=[N+]([O-])c1ccc(-c2nc(-c3ccccc3)c(-c3ccccc3)n2-c2ccccc2)cc1	91.5%
COc1cc(OC)cc(N2CCN(C(=O)Nc3nc4cc(F)ccc4nc3OC)CC2)c1	49%
O=c1oc2c3ccc4cnccc4c3[nH]c2c2ccccc12	46.8%

Structure (SMILES)	growth
Nc1cc(O)cc(O)c1	89.6%
CC(=O)OCC(COC(C)=O)(COC(C)=O)COC(C)=O	102%
O=C(O)c1ccc(CNc2ccc(C(=O)CCl)cc2)cc1	96.8%
COc1ccc(CSc2nc3cc(OC)c(OC)cc3c(=O)n2-c2ccc(OC)cc2OC)cc1	102%
CCN(CC)CCn1c(=N)n(CC(O)c2ccc(Cl)c(Cl)c2)c2ccccc21 (stereo not given)	102%
COc1ccc(-c2cc(/C=C3\C(=O)Nc4cc(Cl)ccc43)[nH]n2)cc1OC	95.7%
CCN1CCOC1C(C)C (stereo not given)	99.2%
O=C(c1ccccc1)C(Sc1ccccc1)c1ccccc1 (stereo not given)	96%
N=C(N)c1ccc(-c2ccc(-c3ccccc3)s2)s1	-23.7% (active)
COc1ccc(Cn2cc3c(c2-c2cc(OC)c(OC)c(OC)c2)CCc2cnoc2-3)cc1N	52.4%
CCSc1nc2c([nH]1)c(=O)n(C)c(=S)n2C	99.1%
C[C@]12CC[C@H]3[C@@H](CCC4=CC(=O)CC[C@@]43C)[C@@H]1CC[C@@H]2c1csc(N)n1	99.8%
COc1ccc(-c2ccccc2)cc1C(=O)c1ccc(-c2ccccc2)cc1	87.8%
Cc1ccc(S(=O)(=O)Nc2cccc3[nH]c(C(F)(F)F)nc23)cc1	35.3%
COc1ccc(-c2ccc(-c3ccc(C(=N)N)c(F)c3)s2)cc1	-91.7% (active)
Cc1cccc2c1O/C(=C\c1ncc([N+](=O)[O-])n1C)C2=O	-15.7% (active)
CCCCn1c(=O)[nH]c(N)c(C(c2ccc(Cl)cc2)c2c(N)[nH]c(=O)n(CCCC)c2=O)c1=O	87.8%
COc1cc2ccnc(C=O)c2cc1OC	93.1%
COc1cccc2c1C(=O)c1c(O)c3c(c(O)c1C2=O)C[C@@](O)(C(=O)COC(=O)c1ccccc1)C[C@@H]3OC1CC(N)C(O)C(C)O1 (stereo not given in full)	-94.9% (active)
N=C(N)c1ccc(-c2ccc(-c3cccs3)s2)nc1	62.5%
